For 32 compounds, relative cell viability results are on record in the supplement of paper PMC9492666.

For experiment [1], the system named is HCC1937. Kind of experiment: relative cell viability, compound alone, vs DMSO (fraction of DMSO control); higher = less growth inhibition. As to conditions: 72 h.
The test system of experiment [2] is MDA-MB-231. Described as above. As to conditions: 72 h.

Each structure is given as a SMILES string. Counter-ions that a name gives are not always drawn.
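Further: viability read out with the CCK-8 kit in 96-well plates, screening a set of 303 compounds acting on lipid metabolism targets.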

Regarding `Oc1ccc(/C=C/c2cc(O)cc(O)c2)cc1` [Resveratrol], the values for the relative cell viability in experiment [1] and in experiment [2] were 0.67 and 0.755, respectively.
On to `OC[C@H]1O[C@@H](Oc2cc(O)cc(/C=C/c3ccc(O)cc3)c2)[C@H](O)[C@@H](O)[C@@H]1O` [Polydatin], for which the results for the relative cell viability in experiment [1] and in experiment [2] were 1.07 and 0.871, respectively.
In the same order, the values of `C[C@@H]1O[C@@H](O[C@H]2[C@H](Oc3cc(O)c4c(c3)O[C@H](c3ccc(O)cc3)CC4=O)O[C@H](CO)[C@@H](O)[C@@H]2O)[C@H](O)[C@H](O)[C@H]1O` [Naringin] are 1.24 and 0.892.
For `COc1c(/C=C/C(=O)c2ccc(O)cc2)ccc(O)c1CC=C(C)C`, the relative cell viability in experiment [1] is 1.06; in experiment [2], 0.885.
In the same order, the values of `O=C1c2cc(CO)cc(O)c2C(=O)c2c(O[C@@H]3O[C@H](CO)[C@@H](O)[C@H](O)[C@H]3O)cccc21` [Aloe-emodin-8-O-beta-D-glucopyranoside] are 0.544 and 0.783.
Consider `Cc1c2c(=O)n(-c3ccccc3Cl)[nH]c2cc(=O)n1Cc1ccccn1`, for which the relative cell viability in experiment [1] was determined as 0.973; in experiment [2], 1.07.
For the compound `O=C(Nc1ccccc1)N1CCN(c2nc(-c3ccccc3)ns2)CC1`, the relative cell viability in experiment [1] came out at 0.807; in experiment [2], 0.821.
On to `CCCCCCCCCCOc1ccc(C(=O)Nc2cc(C(=O)NCCCC)ccc2SC)cc1`, for which the relative cell viability in experiment [1] stood at 1.02; in experiment [2], 1.06.
For the compound `Cc1nc(Nc2cnn(C3CCNCC3)c2)nc2c1N(C)C(=O)c1cc3ccccc3cc1N2C`, the relative cell viability in experiment [1] is 0.354; in experiment [2], 0.49.
`N[C@@H](Cc1c[nH]cn1)C(=O)O` [histidine]: the relative cell viability in experiment [1] came to 1.05; in experiment [2] it was 1.03.
For the compound `CC(C)C1=CC2=CC[C@@H]3[C@](C)(CCC[C@@]3(C)C(=O)O)[C@H]2CC1` [Abietic Acid], the values for the relative cell viability in experiment [1] and in experiment [2] were 1.02 and 1.07, respectively.
In the same order, the values of `Cc1cccc(Nc2cc(Cl)nc(SCC(=O)O)n2)c1C` [Pirinixic Acid] are 0.824 and 0.88.
As for `CCN(CC)Cc1ccc(C(=O)N(CCc2ccccc2OC)[C@@H]2CCNC2)cc1`, the relative cell viability in experiment [1] was determined as 1.45; in experiment [2], 0.979.
Turning to `COc1cc(N(C)C)cc(CN(C)CCc2ccc([N+](=O)[O-])cc2)c1O` [CDC25 Phosphatase Inhibitor I], the values for the relative cell viability in experiment [1] and in experiment [2] were 0.966 and 0.976, respectively.
Consider `Cc1ccc(CN(CC(O)COc2cccc3[nH]ccc23)C(C)(C)C)cc1` (centres undefined), for which the results for the relative cell viability in experiment [1] and in experiment [2] were 0.994 and 0.988, respectively.
Consider `Cc1ccc(Oc2nc3cc(-c4ccc(-c5ccccc5)cc4)c(Cl)cc3[nH]2)cc1C(=O)O`, for which the figures for the relative cell viability in experiment [1] and in experiment [2] were 0.95 and 0.92, respectively.
On to `CC(C)n1c(/C=C/C(O)CC(O)CC(=O)O)c(-c2ccc(F)cc2)c2ccccc21` (centres undefined) [Fluvastatin sodium salt], for which the relative cell viability turned out to be 0.924 in experiment [1] and 0.863 in experiment [2].
With `CCCCC[C@H](O)CC(=O)CCc1ccc(O)c(OC)c1` [6-Gingerol], the relative cell viability in experiment [1] was 0.646; in experiment [2] it was 0.862.
For `O=C(O)C(O)Cc1ccc(O)c(O)c1` (centres undefined) [Sodium Danshensu], the relative cell viability in experiment [1] came to 0.718; in experiment [2] it was 0.818.
With `CCC1C(O)C2C3CCC(C(C)CCO)C3(C)CCC2C2(C)CCC(O)CC12` (centres undefined), the relative cell viability in experiment [1] was 0.848; in experiment [2], 0.916.
For `C[C@H](CCC(=O)O)[C@H]1CC[C@H]2[C@@H]3C[C@H](O)[C@@H]4C[C@H](O)CC[C@]4(C)[C@H]3CC[C@]12C` [Hyodeoxycholic acid], the relative cell viability was 0.929 in experiment [1] and 1.02 in experiment [2].
For the compound `O=C(c1c2ccccc2cc2ccccc12)N1CCC(N2CCC[C@@H](C(=O)N3CCOCC3)C2)CC1`, the relative cell viability came out at 0.763 in experiment [1] and 0.836 in experiment [2].
In the case of `CC(C)(CCCCCC(O)CCCCCC(C)(C)C(=O)O)C(=O)O`, the relative cell viability in experiment [1] amounted to 0.598; in experiment [2] it was 0.886.
In the same order, the values of `C=C1C[C@]2(O)O[C@@]3(CC2=C(C)C)[C@@H](C)CC[C@@H]13` [Isocurcumenol] are 0.933 and 0.92.
With `O=C(O)c1cc(F)c2nc(N3[C@@H]4CC[C@H]3C[C@@H](OCc3c(-c5ccccc5OC(F)(F)F)noc3C3CC3)C4)sc2c1` [Tropifexor], the relative cell viability in experiment [1] was 1.05; in experiment [2], 0.971.
For the compound `Cc1c(C(=O)NN2CCOCC2)nn(-c2ccc(Cl)cc2Cl)c1-c1ccc(I)cc1`, the figures for the relative cell viability in experiment [1] and in experiment [2] were 0.645 and 0.817, respectively.
The like results for `CC1CC(OC(=O)C(O)c2ccccc2)CC(C)(C)C1` (centres undefined) [Cyclandelate] were, in that order, 1.21 and 0.825.
`CC(C)(Oc1ccc(C(=O)c2ccc(Cl)cc2)cc1)C(=O)O` [Choline Fenofibrate]: the relative cell viability in experiment [1] was 0.928; in experiment [2] it was 1.07.
For the compound `O=C1/C(=C/c2cccs2)CC/C1=C\c1cccs1`, the relative cell viability came to 0.766 in experiment [1] and 0.84 in experiment [2].
In the same order, the values of `CCCC[S+]([O-])c1sc2nc(-c3cccs3)cc(-c3ccccc3)c2c1N` (centres undefined) are 0.85 and 0.806.
Regarding `COc1ccc(-c2c[nH]c3nccc(-c4ccsc4)c23)c(OC)c1`, the relative cell viability in experiment [1] was determined as 0.993; in experiment [2], 0.935.
Turning to `CCOC(=O)N1c2ccc(C(F)(F)F)cc2[C@@H](N(Cc2cc(C(F)(F)F)cc(C(F)(F)F)c2)C(=O)OC)C[C@H]1CC` [Torcetrapib], the relative cell viability was 0.745 in experiment [1] and 0.781 in experiment [2].
